Compounds with a hit are over-represented: about 6.7% of the library has one in this group of screens.
T cruzi growth-1 = T. cruzi intracellular proliferation inhibitors, primary screen, cell-based, beta-gal Tulahuen parasites, NIH3T3 host, luminescence. 77,000 tested, 5.9% active. inhibition, % at 8.34 µM. T. cruzi beta-gal in NIH3T3, GalScreen luminescence, 90 h;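 active = mean inhibition above about 93%, with at least 55% of replicates each passing it, limit read from the data, passing the limit was not always enough; inconclusive = only one of those two conditions holds; inactive = neither condition holds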
C diff HTS = C. difficile growth inhibitors, primary screen, HTS | 86,000 tested, 0.25% active | growth activity, negative = inhibition, % at 16 µg/mL (by protocol) | Clostridium difficile clinical isolate growth, OD600, 24 h; stronger effect = lower value;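 active = mean growth activity at or below -80% and every replicate also at or below -80%; inconclusive = mean at or below -80% but some replicate above -80%; inactive = mean growth activity above -80%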
Pf Dd2 growth = P. falciparum Dd2 growth inhibitors, primary screen, SYBR Green fluorescence, single dose replicates; 72 h; stronger effect = lower value; 94,000 tested, 2.3% active; activity change, % at 10 µM; in the data active = activity change below about -80%; inconclusive = no clear call, values can overlap the other calls
T cruzi growth-2 = T. cruzi intracellular proliferation inhibitors, confirmation, cell-based, NIH3T3 host, beta-gal parasite, luminescence, cherry-pick. shares compounds with T cruzi growth-1. T. cruzi beta-gal in NIH3T3, GalScreen luminescence, 90 h. inhibition, % at 8.35 µM. 5,600 tested, 72% active;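 active = mean replicate inhibition above about 95% and at least 55% of replicates individually reaching it, limit read from the data; inconclusive = only one of the two criteria is met; inactive = neither criterion is met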
T cruzi growth-3 = inhibitors of intracellular T. cruzi replication, confirmation, NIH3T3 host cells, beta-gal parasites, cherry-pick, set 2; inhibition, % at 2.09 µM; T. cruzi beta-gal in NIH3T3, GalScreen luminescence, 90 h; 5,600 tested, 21% active; shares compounds with T cruzi growth-1;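 active = mean inhibition above about 95%, with at least 55% of replicates also reaching it, limit read from the data; inconclusive = meets just one of the two conditions; inactive = meets neither condition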
NIH3T3 tox = cytotoxicity in mouse NIH/3T3 fibroblasts, confirmation, cytotoxicity control for T. cruzi proliferation inhibitor project, cell-based, cherry-pick, single point | shares compounds with T cruzi growth-1 | NIH/3T3 viability, CellTiter-Glo ATP luminescence, 90 h | cytotoxicity (signal decrease), % at 8.35 µM | 5,600 tested, 14% active | AID 651742, 2012;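 active = mean signal decrease across replicates above about 35% based on untreated-well scatter, with enough replicates individually passing, limit read from the data; inconclusive = no rule stated though some were filed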
NIH3T3 tox 2 = NIH/3T3 fibroblast cytotoxicity, confirmation, cytotoxicity control, cell-based, cherry-pick, single point, set 2. 5,600 tested, 56% active. inhibition, % at 24.9 µM. NIH/3T3 viability, CellTiter-Glo ATP luminescence, 90 h. AID 651744, 2012. shares compounds with T cruzi growth-1;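 active = mean loss of cell viability signal at or above a set limit, and enough replicates individually reaching it; inconclusive = meets only the mean limit or only the replicate share; inactive = meets neither condition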
A number is an active result; . = inactive; ? = inconclusive; / = not tested or not shown; ! = not confirmed by another sample.

SMILES	T cruzi growth-1	C diff HTS	Pf Dd2 growth	T cruzi growth-2	T cruzi growth-3	NIH3T3 tox	NIH3T3 tox 2
CS(=O)(=O)N1CC(=O)N2[C@H](C1)[C@H](c1ccc(C#Cc3cccc(F)c3)cc1)[C@@H]2CO	/	.	.	/	/	/	/
Cc1ccc(S(=O)(=O)Nc2ccc3c(c2)C(=O)N([C@@H](C)CO)C[C@@H](C)[C@@H](CN(C)Cc2ccc(Cl)c(Cl)c2)O3)cc1	118.9	.	.	107.4	107.0	.	102.8
COc1ccccc1NC(=O)N1CCCCN2[C@@H](CO)[C@@H](c3ccc(-c4ccc(C)cc4)cc3)[C@@H]2C1	.	.	.	/	/	/	/
CCCC#Cc1ccc([C@@H]2[C@@H](CO)N3CCCCN(Cc4cccnc4)C[C@H]23)cc1	?	.	.	102	.	.	82
C[C@H](CO)N1C[C@H](C)[C@H](CN(C)C(=O)Nc2ccccc2F)Oc2cc(-c3ccc(F)cc3)ccc2S1(=O)=O	.	.	.	/	/	/	/
CN1c2ccc(C#Cc3cccnc3)cc2[C@@H]2[C@@H](CCN2C(=O)C2CC2)[C@H]1CO	99	.	.	96	.	.	25
CCC(=O)N(C)C[C@H]1Oc2cc(C#CC3CCCCC3)ccc2S(=O)(=O)N([C@H](C)CO)C[C@@H]1C	108	.	.	102	.	.	83
COc1ccccc1CN1[C@H](CO)[C@@H](c2ccccc2)C12CN(C(C)=O)C2	/	.	.	/	/	/	/
CO[C@@H]1CN(C)C(=O)c2cc(NC(=O)C3CC3)ccc2OC[C@@H](C)N(Cc2cc(F)ccc2F)C[C@@H]1C	.	/	.	/	/	/	/
CN1[C@@H]2c3ccc(-c4ccc(F)cc4)c(=O)n3C[C@@H]2[C@@H](CO)[C@@H]1C(=O)NCCN1CCCCC1	.	.	.	/	/	/	/
CCCNC(=O)N1[C@H](CO)[C@H](c2ccccc2)[C@@H]1CNC(=O)c1cccc(F)c1	97.9	.	.	.	.	.	.
Cc1cccc(NC(=O)Nc2ccc3c(c2)C(=O)N(C)[C@H]2CC[C@H](CC(=O)NCc4ccccc4Cl)O[C@@H]2CO3)c1	.	/	.	/	/	/	/
CCCC#Cc1cnc2c(c1)C(=O)N([C@@H](C)CO)C[C@@H](C)[C@H](CN(C)C(=O)Nc1ccccc1F)O2	?	.	.	115.2	.	.	39.4
CN1C(=O)c2cc(NS(=O)(=O)c3cccc(F)c3)ccc2OC[C@@H]2O[C@@H](CC(=O)NCCN3CCCCC3)CC[C@@H]21	.	.	.	/	/	/	/
C[C@H](CO)N1C[C@H](C)[C@@H](CN(C)C)Oc2ccc(NC(=O)c3ccncc3)cc2CC1=O	/	.	.	/	/	/	/
CC(C)NC(=O)N1CCCCN2[C@H](CO)[C@H](c3ccc(C#CC4CC4)cc3)[C@@H]2C1	.	.	.	/	/	/	/
Cc1noc(C)c1NC(=O)Nc1ccc2c(c1)C(=O)N([C@@H](C)CO)C[C@H](C)[C@H](CN(C)C(=O)CCCN(C)C)OCCCC[C@H](C)O2	.	.	.	/	/	/	/
O=C(Cc1cccnc1)N[C@H]1CC[C@H](CCn2cc(Cc3ccccc3)nn2)O[C@H]1CO	.	.	.	/	/	/	/
Cc1ccc(S(=O)(=O)N(C)C[C@@H]2OCCCC[C@H](C)Oc3ccc(NC(=O)Nc4ccccc4)cc3C(=O)N([C@H](C)CO)C[C@@H]2C)cc1	106.0	.	?	106.4	.	.	.
C[C@H]1CN([C@@H](C)CO)C(=O)Cc2cc(NS(=O)(=O)c3ccc(F)cc3)ccc2O[C@@H]1CN(C)Cc1ccc(C(F)(F)F)cc1	.	.	.	/	/	/	/
Cc1ccc(S(=O)(=O)N(C)C[C@@H]2OCCCC[C@@H](C)Oc3ccc(NC(=O)c4ccccc4)cc3C(=O)N([C@@H](C)CO)C[C@@H]2C)cc1	.	/	.	/	/	/	/
C[C@@H]1CN([C@H](C)CO)C(=O)c2cc(-c3cccc(F)c3)cnc2O[C@@H]1CN(C)S(=O)(=O)c1cccc(F)c1	.	/	.	/	/	/	/
C[C@@H]1CN([C@@H](C)CO)C(=O)c2cc(NC(=O)NC3CCCCC3)ccc2O[C@@H](C)CCCCO[C@H]1CN(C)C(=O)Nc1ccccc1	.	/	.	/	/	/	/
C[C@H](CO)N1C[C@H](C)[C@H](CN(C)S(=O)(=O)c2cccs2)OCCCC[C@H](C)Oc2ccc(NC(=O)c3ccncc3)cc2C1=O	/	/	.	/	/	/	/
CS(=O)(=O)Nc1ccc2c(c1)[C@@H]1C[C@@H](CC(=O)NCc3ccccc3)O[C@@H](CO)[C@@H]1O2	.	/	.	/	/	/	/
SMILES	T cruzi growth-1	C diff HTS	Pf Dd2 growth	T cruzi growth-2	T cruzi growth-3	NIH3T3 tox	NIH3T3 tox 2
CCCN1C[C@H](C)[C@@H](OC)CN(C)C(=O)c2ccc(NC(=O)c3cccc(F)c3)cc2OC[C@H]1C	.	/	.	/	/	/	/
COc1ccc(NC(=O)N(C)C[C@@H]2Oc3c(NS(=O)(=O)c4cn(C)cn4)cccc3C(=O)N([C@@H](C)CO)C[C@H]2C)cc1	.	.	.	/	/	/	/
CO[C@H]1CN(C)C(=O)c2cc(C#N)ccc2OC[C@@H]2O[C@H](CC[C@H]2OC)CCN(C)C(=O)[C@@H]1C	.	/	.	/	/	/	/
CCNC(=O)Nc1ccc2c(c1)C(=O)N(C)[C@H]1CC[C@H](CC(=O)NCc3cccc(F)c3)O[C@H]1CO2	.	.	.	/	/	/	/
C[C@@H]1CN([C@@H](C)CO)C(=O)Cc2cc(NC(=O)CCCCCC(=O)Nc3ccccc3N)ccc2O[C@H]1CN(C)Cc1ccccc1	.	.	.	/	/	/	/
C[C@H](CO)N1C[C@H](C)[C@@H](CN(C)Cc2ccc(-c3ccccc3)cc2)Oc2c(NC(=O)C3CC3)cccc2C1=O	.	.	.	/	/	/	/
COC(=O)C[C@@H]1CC[C@@H]2[C@H](COc3ccc(NS(=O)(=O)c4ccccc4Cl)cc3C(=O)N2C)O1	.	.	/	/	/	/	/
C[C@@H]1CN([C@H](C)CO)C(=O)c2cccc(NC(=O)CCCCCC(=O)Nc3ccccc3N)c2O[C@H]1CN(C)C(=O)Nc1cccc2ccccc12	/	.	.	/	/	/	/
O=C(C[C@H]1CC[C@H](NS(=O)(=O)c2ccc(F)cc2)[C@@H](CO)O1)NC1CCC1	.	.	.	/	/	/	/
C[C@@H]1CCCCO[C@@H](CN(C)S(=O)(=O)c2ccccc2)[C@H](C)CN([C@H](C)CO)C(=O)c2cc(NC(=O)Nc3ccc(F)cc3)ccc2O1	99.4	.	.	107.7	.	.	.
CC(C)CC#Cc1ccc2c(c1)O[C@@H](CN(C)C(=O)c1cccc(F)c1)[C@H](C)CN([C@@H](C)CO)S2(=O)=O	124	.	.	103	110	62	105
CCCC(=O)Nc1ccc2c(c1)C(=O)N(C)[C@H]1CC[C@H](CC(=O)NCc3ccccc3Cl)O[C@H]1CO2	.	.	.	/	/	/	/
C[C@H]1CCCCO[C@@H](CN(C)C(=O)C2CCCCC2)[C@@H](C)CN([C@@H](C)CO)C(=O)c2cc(NC(=O)Nc3ccc(C(F)(F)F)cc3)ccc2O1	120	.	-89	96	115	.	.

High-throughput results as filed in PubChem BioAssay.
